What all share (test): fluorescence anisotropy competition titration; 25 mM sodium phosphate (purification buffer pH 7.2), 225 mM NaCl, 10% v/v glycerol, 5 mM DTT, 0.2 mg/mL BSA, 22 C; low values mean tight binding
Common to all, as to details: protein: recombinant; tags: N-terminal 6xHis-lipoyl-TEV tag, cleaved; chain copies: 4; dsDNA, one strand shown
A general note: Fluorescence polarisation rises when a labelled molecule tumbles more slowly, as on binding a larger partner.

Test [1] addresses T1, Dmp53 (Drosophila melanogaster, UniProt Q9N6D8 1-385).
T1 sequence: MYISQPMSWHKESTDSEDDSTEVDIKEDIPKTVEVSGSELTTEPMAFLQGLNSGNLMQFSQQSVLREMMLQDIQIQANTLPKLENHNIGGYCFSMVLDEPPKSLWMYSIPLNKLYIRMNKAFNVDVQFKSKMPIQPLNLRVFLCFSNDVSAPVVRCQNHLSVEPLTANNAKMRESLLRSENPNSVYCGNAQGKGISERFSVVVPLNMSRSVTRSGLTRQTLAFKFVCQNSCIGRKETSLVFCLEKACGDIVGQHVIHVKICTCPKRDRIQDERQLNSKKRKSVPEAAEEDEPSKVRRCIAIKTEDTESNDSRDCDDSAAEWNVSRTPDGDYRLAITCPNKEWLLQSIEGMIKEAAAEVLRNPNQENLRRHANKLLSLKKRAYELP

The target in test [2] is T2, Drp53 (Danio rerio, UniProt P79734 1-373).
T2 sequence: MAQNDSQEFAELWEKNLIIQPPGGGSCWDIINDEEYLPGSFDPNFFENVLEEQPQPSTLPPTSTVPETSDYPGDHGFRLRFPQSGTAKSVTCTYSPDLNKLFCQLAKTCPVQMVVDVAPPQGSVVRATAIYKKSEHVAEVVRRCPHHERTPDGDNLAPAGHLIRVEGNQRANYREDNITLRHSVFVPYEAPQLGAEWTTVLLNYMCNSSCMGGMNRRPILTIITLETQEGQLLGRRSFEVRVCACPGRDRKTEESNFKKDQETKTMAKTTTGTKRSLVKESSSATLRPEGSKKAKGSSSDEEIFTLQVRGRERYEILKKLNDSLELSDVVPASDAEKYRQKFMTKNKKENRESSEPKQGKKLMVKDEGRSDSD

Test [3] deals with Hsp53 (Homo sapiens, UniProt P04637 1-393).
For test [4], the target named is Xlp53 (Xenopus laevis, UniProt Q7T1D0 1-362).
The target of test [5] is T3, ΔNp63α (Homo sapiens, UniProt Q9H3D4-2 1-586).
T3 sequence: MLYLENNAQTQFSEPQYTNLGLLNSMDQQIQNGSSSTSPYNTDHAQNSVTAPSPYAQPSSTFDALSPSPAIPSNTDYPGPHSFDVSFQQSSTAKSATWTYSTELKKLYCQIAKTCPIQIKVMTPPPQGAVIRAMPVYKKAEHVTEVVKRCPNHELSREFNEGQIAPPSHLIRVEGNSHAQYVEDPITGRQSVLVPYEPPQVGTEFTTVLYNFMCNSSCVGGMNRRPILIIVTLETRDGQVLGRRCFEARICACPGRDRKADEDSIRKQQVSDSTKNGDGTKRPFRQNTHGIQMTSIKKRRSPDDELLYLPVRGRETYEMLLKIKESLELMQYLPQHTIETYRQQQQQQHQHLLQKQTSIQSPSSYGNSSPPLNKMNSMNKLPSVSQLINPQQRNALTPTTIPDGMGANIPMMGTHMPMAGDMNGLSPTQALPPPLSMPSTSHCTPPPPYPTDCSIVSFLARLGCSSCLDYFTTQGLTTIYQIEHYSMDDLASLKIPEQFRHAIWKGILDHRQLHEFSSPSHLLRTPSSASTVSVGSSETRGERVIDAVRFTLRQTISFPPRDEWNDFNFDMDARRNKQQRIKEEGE

Test [6] has as its target T4, ΔNp63β (Homo sapiens, UniProt Q9H3D4-4 1-461).
T4 sequence: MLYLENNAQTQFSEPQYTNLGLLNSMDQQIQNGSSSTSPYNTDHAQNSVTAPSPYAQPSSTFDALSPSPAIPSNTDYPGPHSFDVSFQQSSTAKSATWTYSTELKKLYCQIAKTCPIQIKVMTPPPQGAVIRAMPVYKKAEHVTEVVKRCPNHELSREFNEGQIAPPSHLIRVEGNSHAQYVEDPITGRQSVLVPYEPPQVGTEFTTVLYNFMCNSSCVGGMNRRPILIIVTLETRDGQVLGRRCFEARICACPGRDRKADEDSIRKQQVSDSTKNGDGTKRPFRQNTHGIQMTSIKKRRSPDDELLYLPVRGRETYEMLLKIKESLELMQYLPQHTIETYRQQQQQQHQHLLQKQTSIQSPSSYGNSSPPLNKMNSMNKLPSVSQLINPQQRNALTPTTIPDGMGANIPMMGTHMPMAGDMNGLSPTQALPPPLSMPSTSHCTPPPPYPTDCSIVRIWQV

Test [7] addresses T5, ΔNp63γ (Homo sapiens, UniProt Q9H3D4-6 1-393).
T5 sequence: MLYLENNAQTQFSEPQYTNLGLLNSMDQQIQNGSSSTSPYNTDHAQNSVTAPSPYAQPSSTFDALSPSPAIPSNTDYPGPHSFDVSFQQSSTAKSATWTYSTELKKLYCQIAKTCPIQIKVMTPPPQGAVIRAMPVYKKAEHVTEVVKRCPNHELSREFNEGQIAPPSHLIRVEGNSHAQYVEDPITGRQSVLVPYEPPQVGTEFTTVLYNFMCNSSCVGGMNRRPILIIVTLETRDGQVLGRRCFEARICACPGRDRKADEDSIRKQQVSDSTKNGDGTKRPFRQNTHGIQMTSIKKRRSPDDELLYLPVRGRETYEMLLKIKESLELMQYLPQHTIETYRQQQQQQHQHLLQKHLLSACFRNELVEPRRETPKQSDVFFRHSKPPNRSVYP

Test [8] addresses T6, ΔNp73β (Homo sapiens, UniProt O15350-9 1-450).
T6 sequence: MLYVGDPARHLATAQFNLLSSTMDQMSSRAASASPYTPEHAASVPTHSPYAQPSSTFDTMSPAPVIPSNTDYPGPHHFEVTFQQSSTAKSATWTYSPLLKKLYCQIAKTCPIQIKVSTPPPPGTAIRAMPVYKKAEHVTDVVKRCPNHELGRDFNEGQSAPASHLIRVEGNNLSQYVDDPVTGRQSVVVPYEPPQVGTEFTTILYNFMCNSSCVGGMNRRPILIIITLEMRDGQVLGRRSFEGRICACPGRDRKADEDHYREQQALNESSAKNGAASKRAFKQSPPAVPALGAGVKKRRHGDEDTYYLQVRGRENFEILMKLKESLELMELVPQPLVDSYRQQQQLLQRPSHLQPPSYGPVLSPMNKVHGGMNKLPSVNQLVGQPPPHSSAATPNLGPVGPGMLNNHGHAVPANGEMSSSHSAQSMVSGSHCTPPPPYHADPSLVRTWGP

The target in test [9] is Mmp53 (Mus musculus, UniProt P02340 1-390).
The target in test [10] is T7, p73CT (Homo sapiens, UniProt O15350 104-383).
T7 sequence: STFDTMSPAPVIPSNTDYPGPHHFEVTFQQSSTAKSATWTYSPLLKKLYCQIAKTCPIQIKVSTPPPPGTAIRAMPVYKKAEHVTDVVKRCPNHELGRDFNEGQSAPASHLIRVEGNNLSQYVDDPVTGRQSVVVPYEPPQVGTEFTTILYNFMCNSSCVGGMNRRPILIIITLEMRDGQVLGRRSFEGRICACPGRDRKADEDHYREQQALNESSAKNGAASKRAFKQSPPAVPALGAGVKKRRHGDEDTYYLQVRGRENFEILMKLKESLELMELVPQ

Chain of Mmp53 (P02340 whole entry): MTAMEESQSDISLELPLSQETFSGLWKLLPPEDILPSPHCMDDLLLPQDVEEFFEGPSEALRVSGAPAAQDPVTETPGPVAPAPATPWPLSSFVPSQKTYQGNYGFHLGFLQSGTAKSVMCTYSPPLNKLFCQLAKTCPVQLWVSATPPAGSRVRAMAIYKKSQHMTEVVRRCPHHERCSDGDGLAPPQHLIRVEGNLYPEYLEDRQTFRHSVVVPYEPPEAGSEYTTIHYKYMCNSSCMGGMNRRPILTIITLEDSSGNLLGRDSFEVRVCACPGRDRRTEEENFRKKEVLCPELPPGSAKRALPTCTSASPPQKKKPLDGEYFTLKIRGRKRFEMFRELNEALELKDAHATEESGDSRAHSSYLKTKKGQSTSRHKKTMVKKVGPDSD
Chain of Xlp53 (Q7T1D0 entry or part of it): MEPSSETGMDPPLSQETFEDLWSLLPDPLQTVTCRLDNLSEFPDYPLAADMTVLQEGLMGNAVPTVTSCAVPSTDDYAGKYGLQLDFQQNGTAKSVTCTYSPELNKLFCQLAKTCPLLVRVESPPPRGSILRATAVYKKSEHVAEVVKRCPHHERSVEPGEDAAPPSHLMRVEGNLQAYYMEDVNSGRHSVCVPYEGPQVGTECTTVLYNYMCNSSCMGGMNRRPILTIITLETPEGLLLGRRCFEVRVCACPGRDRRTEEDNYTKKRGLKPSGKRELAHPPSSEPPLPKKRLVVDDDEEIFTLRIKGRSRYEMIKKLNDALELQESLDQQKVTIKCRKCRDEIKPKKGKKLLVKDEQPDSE
Chain of Hsp53 (P04637 whole entry): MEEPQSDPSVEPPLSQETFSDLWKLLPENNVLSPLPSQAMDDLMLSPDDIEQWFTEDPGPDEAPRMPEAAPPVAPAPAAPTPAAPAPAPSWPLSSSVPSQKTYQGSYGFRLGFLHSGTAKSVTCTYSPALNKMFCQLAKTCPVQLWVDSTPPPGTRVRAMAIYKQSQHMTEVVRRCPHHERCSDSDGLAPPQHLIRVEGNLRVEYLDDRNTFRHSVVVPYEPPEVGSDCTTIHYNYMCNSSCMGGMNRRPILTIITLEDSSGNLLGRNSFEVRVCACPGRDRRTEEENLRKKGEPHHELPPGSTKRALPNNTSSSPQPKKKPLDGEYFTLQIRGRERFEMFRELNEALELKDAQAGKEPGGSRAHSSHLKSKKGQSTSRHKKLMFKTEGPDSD

For CGCGGACATGTACGGACATGTCCCGC, the binding signal in [1] was 0.07 delta log10 Kd; in test [2] it was 0.39 delta log10 Kd; in [3] it was 0.34 delta log10 Kd; in test [4], 0.35 delta log10 Kd; in test [5], 0.15 delta log10 Kd; in test [6] it was 0.29 delta log10 Kd. The binding signal is 0.32 delta log10 Kd in test [7], 0.4 delta log10 Kd in [8], 0.27 delta log10 Kd in [9] and 0.36 delta log10 Kd in [10].
For the sequence CGCGGACGTGTCCGGACATGTCCCGC, the binding signal was determined as 0.18 delta log10 Kd in test [1]; 0.54 delta log10 Kd in [2]; 0.43 delta log10 Kd in test [3]; 0.44 delta log10 Kd in [4]; 0.07 delta log10 Kd in test [5]; 0.2 delta log10 Kd in test [6]. Moreover, the binding signal in [7] is 0.19 delta log10 Kd; in test [8], 0.27 delta log10 Kd; in test [9], 0.31 delta log10 Kd; in test [10] it was 0.22 delta log10 Kd.
For CGCGAACATGTCCGGACATGTCCCGC, the binding signal in test [1] is 0 delta log10 Kd; in test [2] it was 0.08 delta log10 Kd; in [3], 0.05 delta log10 Kd; in test [4], 0.01 delta log10 Kd; in test [5], 0 delta log10 Kd; in [6], 0.02 delta log10 Kd. Further, the binding signal in test [7] is 0.1 delta log10 Kd; in [8], 0.03 delta log10 Kd; in [9] it was 0.08 delta log10 Kd; in test [10], 0.05 delta log10 Kd.
On to CGCGGACATCTCCGGACATGTCCCGC, for which the binding signal turned out to be 1.51 delta log10 Kd in test [1]; 1.3 delta log10 Kd in [2]; 0.9 delta log10 Kd in [3]; 1.38 delta log10 Kd in test [4]; 1.33 delta log10 Kd in test [5]; 1.45 delta log10 Kd in test [6]. The binding signal is 1.68 delta log10 Kd in test [7], 1.8 delta log10 Kd in [8], 0.67 delta log10 Kd in test [9] and 1.56 delta log10 Kd in test [10].
With CGCGGACACGTCCGGACATGTCCCGC, the binding signal in test [1] came out at 0.25 delta log10 Kd; in [2], 0.65 delta log10 Kd; in test [3], 0.53 delta log10 Kd; in test [4] it was 0.7 delta log10 Kd; in test [5], 0.25 delta log10 Kd; in [6], 0.57 delta log10 Kd. In addition, the binding signal in test [7] came out at 0.52 delta log10 Kd; in [8], 0.62 delta log10 Kd; in test [9], 0.36 delta log10 Kd; in test [10], 0.58 delta log10 Kd.
Regarding CGCGGACATGTTCGGACATGTCCCGC, the binding signal in test [1] came out at 0.17 delta log10 Kd; in test [2] it was 0.38 delta log10 Kd; in test [3], 0.34 delta log10 Kd; in test [4], 0.39 delta log10 Kd; in test [5], 0.17 delta log10 Kd; in [6], 0.47 delta log10 Kd. Also, the binding signal in test [7] was found to be 0.33 delta log10 Kd; in test [8] it was 0.48 delta log10 Kd; in test [9], 0.19 delta log10 Kd; in test [10], 0.36 delta log10 Kd.
Turning to CGCGGAGATGTCCGGACATGTCCCGC, the binding signal stood at 1.2 delta log10 Kd in test [1]; 0.95 delta log10 Kd in test [2]; 0.74 delta log10 Kd in test [3]; 1.07 delta log10 Kd in test [4]; 0.84 delta log10 Kd in test [5]; 1.29 delta log10 Kd in test [6]. In addition, the binding signal in test [7] worked out at 1.19 delta log10 Kd; in test [8], 1.32 delta log10 Kd; in test [9] it was 0.4 delta log10 Kd; in [10], 1.18 delta log10 Kd.

For the origin of these results see PMC2807882, “Conservation of DNA-binding specificity and oligomerisation properties within the p53 family”.
